# Bioassay records from PubChem BioAssay.
# FGF22 binding = binders of human FGF22 protein, primary screen, FGF22 synaptogenesis inhibitor project, biophysical, thermal shift, single point; recombinant FGF22 thermal shift, SYPRO orange fluorescence; percent of sucrose octasulfate shift, DMSO zero; AID 651658, 2012; hit rate 1.5% among 340,000; activity (Tm shift, normalised), % at 9.99 µM; Fibroblast growth factor 22 (Homo sapiens), Q9HCT0;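 active = mean Tm shift, scaled 0 neutral to 100 positive control, at about 1.3% or above, every replicate too, limit read from the data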
# Target sequence (Q9HCT0 whole entry, looked up): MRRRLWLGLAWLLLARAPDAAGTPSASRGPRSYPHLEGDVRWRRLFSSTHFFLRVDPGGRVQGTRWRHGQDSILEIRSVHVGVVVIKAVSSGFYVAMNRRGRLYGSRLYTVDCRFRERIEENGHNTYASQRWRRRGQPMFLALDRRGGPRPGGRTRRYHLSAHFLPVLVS
# Vif imaging = HIV Vif self-association inhibitors, primary screen, imaging, HEK293T, single point | HEK293T cells, Vif self-association by quenched fluorescence, 24 h | hit rate 0.35% among 340,000 | inhibition, % at 7.49 µM; in the data active = inhibition above about 50%, passing the limit was not always enough
# F508del corr = F508del CFTR correction, initial screen, CFBE line, single point. CFBE cells, YFP halide quenching; stimulated with forskolin plus potentiator P3; % fluorescence drop versus neutral controls. activity (quench increase), % at 7.58 µM. hit rate 0.36% among 350,000. AID 720511, 2013;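 active = mean added fluorescence quench of at least 8% versus neutral control, with both replicates also reaching 8%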;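 note: cells transiently co-express mutant CFTR-F508del with the halide-sensitive YFP; corrector assay measuring rescue of mutant channel to the surface after 24 h compound exposure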
# Hits are given with their value; - = inactive; . = no result shown. This is a sample that favours compounds with a hit; in the whole collection about 1.7% have one here.
SMILES,FGF22 binding,Vif imaging,F508del corr
N#Cc1ccc(CO/N=C/c2ccccc2)cc1,44,-,-
Nc1ccn(C2OC(CO)C(O)C2O)c(=O)n1 (configuration not stated),-,-,9.7
COc1ccc(N(C)S(=O)(=O)c2cccc(C(=O)Nc3ccc(OC)nc3)c2)cc1,-,.,-
CCn1c(SCC(=O)N(C)C2CCS(=O)(=O)C2)nnc1-c1ccccc1 (configuration not stated),43.5,-,-
CCN(Cc1ccccc1)S(=O)(=O)c1ccc2c(c1)NC(=O)CC(=O)N2,43.5,-,-
CC(=O)c1cccc(NC(=O)NC2CC3CCCC(C2)N3CC(C)C)c1 (configuration not stated),.,54,.
Cc1ccccc1C(=O)N/N=C1\SCC(=O)N1Cc1ccco1,44,-,-
CCOC(=O)CC(NC(=O)c1ccccc1F)c1ccc(C)cc1 (configuration not stated),-,-,-
COc1ccn(C2CCCCO2)c(=O)n1 (configuration not stated),43,-,-
CCC(=O)N1[C@@H]2c3ccc(-c4ccccc4)c(=O)n3C[C@H]1[C@H](CO)[C@H]2C(=O)N1CCN(C)CC1,-,.,-
Nc1[nH]nc2ncc3cc4ccccc4nc3c12,-,-,12
CCC(=O)N1C[C@H]2[C@@H](c3ccccc31)[C@@H](CO)N2C(=O)Nc1ccccc1,-,.,-
COc1ccc(OC)c(NC(=O)CSc2ncccc2C(=O)O)c1,.,-,.
COc1ccccc1Nc1nnc(C)c(=O)[nH]1,.,73,.
COCCNc1nc(NC(C)C)nc2ccsc12,-,-,-
O=C(C[C@@H]1CC[C@H]2[C@@H](COC[C@H](O)CN2Cc2cc(F)ccc2F)O1)N1CCc2ccccc2C1,-,.,-
Oc1[nH]c(=S)sc1/C=C1\C(c2ccccc2)=Nc2ccccc21,.,69,.
Cc1ccc(S(=O)(=O)N(C)C[C@H]2OCCCC[C@@H](C)Oc3ccc(NC(=O)Nc4cccc5ccccc45)cc3C(=O)N([C@@H](C)CO)C[C@H]2C)cc1,-,.,-
CCCn1nnnc1NCc1ccc(SC)cc1,-,-,-
COc1ccc2c3c([nH]c2c1)[C@H](CO)N(C(=O)CN(C)C)CC31CCN(CC2CCCCC2)CC1,-,.,-
COCCNS(=O)(=O)c1ccc2c(c1)C(=NO)c1cc(S(=O)(=O)NCCOC)ccc1-2,-,-,-
Nc1nc2ccccc2n1C(=O)c1ccc(F)cc1,-,-,.
O=C(NCC[C@H]1CC[C@H](NC(=O)C2CCC2)[C@@H](CO)O1)c1cc(Cl)cc(Cl)c1,-,.,-
Cc1c(C(=O)NCc2ccccc2)oc2ccc(S(=O)(=O)N3CCC4(CC3)OCCO4)cc12,.,-,.
Cc1cccc(OCC(=O)N/N=C2/SCC(=O)N2Cc2ccco2)c1,43,-,-
SMILES,FGF22 binding,Vif imaging,F508del corr
Cc1ccc(NC(=O)C(=O)NCC2CCCO2)cc1C (configuration not stated),-,-,-
O=C(c1cccc(F)c1)N1CC[C@@H]2[C@@H](CO)Nc3ccc(C#Cc4ccc(F)cc4)cc3[C@@H]21,-,.,-
CN(C)CCCNC(=O)C[C@@H]1C=C[C@H](NC(=O)c2ccccc2F)[C@@H](CO)O1,-,.,-
C[C@H]1CCCCO[C@@H](CN(C)C(=O)Nc2ccc(F)cc2)[C@@H](C)CN([C@@H](C)CO)C(=O)c2cc(NC(=O)Nc3ccc(C(F)(F)F)cc3)ccc2O1,-,.,-
COc1cc(N=Nc2cccc(S(N)(=O)=O)c2)c2ccccc2c1N,-,53,-
COc1ccc(/C=C2\C(=O)NC(=O)c3ccccc32)cc1OC,-,-,-
CCCNC(=O)N1C[C@H](O)COC[C@H]2O[C@H](CC(=O)N3CCCCC3)CC[C@@H]21,-,.,-
CC(OC(=O)c1oc2ccccc2c1CSC1CCCCC1)C(=O)NC(N)=O (configuration not stated),.,-,.
O=C(C[C@@H]1CC[C@@H](NC(=O)Cc2cccnc2)[C@@H](CO)O1)NCc1ccc2c(c1)OCO2,-,.,-
Cc1cc(C)c(C)c(S(=O)(=O)NCC(=O)O)c1C,.,-,.
CCNS(=O)(=O)c1cc(OC)c(Cl)cc1OC,.,-,.
COc1cc(C(=O)N2CCC(NC(=O)C(Cc3ccccc3)NC(C)=O)CC2)cc(OC)c1OC (configuration not stated),.,-,.
CCOc1ccc(-c2c(C(=O)N/N=C/c3cccs3)nnn2-c2nonc2N)cc1,-,82.3,-
C/C=C/c1ccc([C@@H]2[C@@H](CO)N[C@@H]2CN(C)S(=O)(=O)c2ccccc2)cc1,.,.,-
COCc1cc(C)nc(OCC(=O)N/N=C/c2cccc(OC)c2)c1C#N,.,-,.
C[C@H](CO)N1C[C@H](C)[C@@H](CN(C)Cc2ccc(C(=O)O)cc2)OCCCC[C@H](C)Oc2ccc(NS(=O)(=O)c3ccc(Cl)cc3)cc2C1=O,-,.,-
CCOc1ccc(OCc2cccc(C(=O)N3CCCC3)c2)cc1,.,52.7,.
CCOc1cc(CNc2nn[nH]n2)ccc1OCC(=O)NC(C)(C)C,44,-,-
O=C(CCC(=O)c1cccs1)OCC(=O)N1CCN(C(=O)c2ccco2)CC1,.,-,.
O=C(Nc1cccc(F)c1)N[C@H]1CC[C@H](CCNS(=O)(=O)c2cccc(Cl)c2)O[C@H]1CO,-,.,-
CCN(C[C@H]1N[C@@](C)(C(=O)OC)[C@H]2C(=O)N(C)C(=O)[C@@H]12)C(=O)COC,43.0,-,-
Cc1ccc(NS(=O)(=O)c2ccc(Cl)c(N=Nc3c(O)[nH]c(=O)[nH]c3=O)c2)cc1Cl,-,-,-
COc1ccc(S(=O)(=O)N(C)C[C@@H]2Oc3ccc(NC(=O)Cc4cn(C)c5ccccc45)cc3CC(=O)N([C@H](C)CO)C[C@@H]2C)cc1,-,.,-
CC1(C(=O)NS(=O)(=O)Cc2cccc(Cl)c2)CCN1C(=O)C1(c2ccc(Cl)cc2)CC1 (configuration not stated),-,-,-
COc1ccc(NC(=O)N(C)C[C@H]2Oc3ccc(NS(C)(=O)=O)cc3CC(=O)N([C@H](C)CO)C[C@H]2C)cc1,-,.,-
SMILES,FGF22 binding,Vif imaging,F508del corr
C[C@@H]1CN([C@H](C)CO)C(=O)c2cc(Br)cnc2O[C@@H]1CN(C)Cc1ccccc1,-,.,-
C=CCn1c(SCC(=O)N(C)C2CCS(=O)(=O)C2)nnc1-c1ccccc1 (configuration not stated),-,-,-
CCCN1[C@H](C(=O)N[C@@H](C)c2ccccc2)[C@@H](CO)[C@@H]2Cn3c(ccc(-c4ccc(F)cc4)c3=O)[C@@H]21,-,.,-
CO[C@H]1CN(C)C(=O)c2ccc(NC(=O)C3CCCC3)cc2OC[C@H](C)N(CC2CC2)C[C@@H]1C,-,.,-
CC(=O)N1CCCN(Cc2cn(-c3ccc(C)cc3)nc2-c2ccc(F)cc2)CC1,43,-,-
O=C1NC[C@H](CCCCN2C[C@H](Cc3ccccc3)N(Cc3ccccc3)C(=O)C2=O)N(CC2CCCCC2)C1=O,-,.,-
C[C@H](CO)N1C[C@H](C)[C@H](CN(C)Cc2ccc(C(=O)O)cc2)Oc2c(cccc2N(C)C)C1=O,-,.,-
Cc1ccc(S(=O)(=O)N(C)C[C@@H]2OCCCC[C@@H](C)Oc3ccc(NS(=O)(=O)c4cn(C)cn4)cc3C(=O)N([C@H](C)CO)C[C@@H]2C)cc1,-,.,-
CCc1nc2ccc(F)cc2c(C(=O)NC2CCCCC2C)c1C (configuration not stated),.,53.9,.
